Assay outcomes (PubChem BioAssay)
Anthrax LF prot – Bacillus anthracis LF protease inhibitors, primary screen, biochemical, multiplex microsphere, MLPCN library; multiplex microsphere protease cleavage assay; inhibition, % at 10 µM; hit rate 0.12% among 360,000
BoNT A protease – BoNT/A light chain protease inhibitors, primary screen, biochemical, flow cytometry, MLPCN library. Botulinum neurotoxin type A light chain protease (Clostridium botulinum A str. ATCC 3502). multiplex microsphere protease substrate cleavage. inhibition, % at 10 µM. hit rate 0.17% among 360,000
SARS 3CLpro inh – SARS-CoV 3CLpro protease inhibitors, primary screen, biochemical, quenched FRET; recombinant SARS-CoV 3CLpro, quenched FRET peptide cleavage; inhibition, % at 6 µM; hit rate 0.14% among 290,000; in the data active means inhibition above about 12%
Bead autofluor – flagged as autofluorescent in microsphere protease counterscreen; compound autofluorescence counterscreen, microsphere flow cytometry; active compounds read high; fluorescence intensity (test concentration not listed); hit rate 3.1% among 360,000; in the data active means fluorescence intensity above about 16000; inconclusive means no clear call, values can overlap the other calls
BoNT-F LC inh – BoNT/F light chain protease inhibitors, primary screen, biochemical, flow cytometry, MLPCN library. Botulinum neurotoxin type F light chain protease (Clostridium botulinum). Multiplex microsphere protease cleavage assay. inhibition, % at 10 µM. hit rate 0.22% among 360,000. AID 588497, 2011; in the data active means inhibition above about 35%, passing the limit was not always enough; inconclusive means no clear call, values can overlap the other calls
VHR inh abs – VHR1 phosphatase inhibitors, primary screen, biochemical, absorbance, uHTS; recombinant VHR phosphatase, pNPP absorbance; inhibition, % at 13.3 µM; hit rate 0.52% among 290,000; AID 1654, 2009; in the data active means inhibition above about 50%
Target sequence (P51452 whole entry, looked up): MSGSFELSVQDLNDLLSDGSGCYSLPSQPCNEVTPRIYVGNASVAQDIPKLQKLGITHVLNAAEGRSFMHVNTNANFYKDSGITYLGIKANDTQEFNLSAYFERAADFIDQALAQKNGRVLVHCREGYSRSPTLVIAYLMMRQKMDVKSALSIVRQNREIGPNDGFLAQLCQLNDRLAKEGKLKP
Each line names hits and unclear results; the compound was inactive in the other large screens. A selection: hits, their analogues and other compounds. The true share with any hit is near 3.9%. Unless noted, no stated cut-off is given here; in the data, active means inhibition above about 30%; inconclusive means no clear call, values can overlap the other calls; inactive means below that.

CCc1ccc(-c2nc(-c3ccncc3)no2)cc1	VHR inh abs 57
CCSc1ccccc1C(=O)Nc1cccnc1	BoNT A protease inconclusive, Bead autofluor 23629
Cc1cccc(N=C2NC(=O)/C(=C/c3cccn3C)S2)c1C	BoNT-F LC inh inconclusive
C=CCn1c(SCC(=O)c2ccc(Br)cc2)nnc1C(CC(C)C)NC(=O)c1cccs1 (stereo not drawn)	BoNT A protease inconclusive, Bead autofluor 22563
O=C(c1cc(-c2ccc3c(c2)OCO3)on1)N1CCN(c2ccccc2)CC1	Bead autofluor 18888
COCCNC(=O)c1ccc(C)c(NC(=O)C2=C(C)OCCS2)c1	none
Cc1ccccc1OCC(=O)Nc1ccc2c(c1)COC2=O	Bead autofluor 20173
Cc1cc(C)c2c(CC(=O)O)coc2c1	none
CCOC(=O)c1ccc(NS(=O)(=O)c2c(N)n(C)c(=O)n(C)c2=O)cc1	none (no result: SARS 3CLpro inh, VHR inh abs)
COc1ccccc1C1=Nn2c(COc3ccccc3)nnc2SC1	none (no result: Anthrax LF prot, BoNT A protease, Bead autofluor, BoNT-F LC inh)
CC1SC(c2ccc(Cl)cc2Cl)NC1=O (stereo not drawn)	VHR inh abs 57
Cc1ccc(C)c(NC(=O)CSc2nnc([C@@H](N)Cc3ccccc3)o2)c1	Bead autofluor 24097
O=C1CC(c2cccc(F)c2)SC(N(c2ccccc2)c2ccccc2)=N1 (stereo not drawn)	Bead autofluor 23403
O=C(c1cc(-c2ccc(Cl)c(Cl)c2)on1)N1CCOCC1	none
N#Cc1cccnc1N1CCN(C(c2ccnc3ccccc23)c2nnnn2-c2ccc3c(c2)OCCO3)CC1 (stereo not drawn)	none (no result: SARS 3CLpro inh, VHR inh abs)
CCOC(=O)C1=C(c2ccccc2)NC(=O)NC1c1ccc(OC)c(OC)c1 (stereo not drawn)	none
COc1cccc(CN2CCC2(C)C(=O)Nc2ccc3c(c2)OCO3)c1F (stereo not drawn)	none (no result: SARS 3CLpro inh, VHR inh abs)
C=CCn1c(SCc2c(C)noc2C)nc2sc3c(c2c1=O)CCCC3	none
CN1CC(c2ccccc2Cl)C2(COc3ccccc3C2=O)C12C(=O)Nc1ccccc12 (stereo not drawn)	Bead autofluor 20126
COc1ccc(OC)c(NC(=O)CSc2nc(=O)n(Cc3ccccn3)c3c2CCC3)c1	Anthrax LF prot inconclusive, BoNT A protease inconclusive, BoNT-F LC inh inconclusive (no result: SARS 3CLpro inh, VHR inh abs)
O=C1N=C(N2CCCCC2)S/C1=C\c1ccncc1	none
CCC(C)Sc1cc(-c2nc3cc(C)ccn3c2NC2CCCCC2)ccc1OC (stereo not drawn)	Bead autofluor 23753 (no result: SARS 3CLpro inh, VHR inh abs)
CC1=C(C(=O)Nc2cc(C(=O)N(C)Cc3ccccc3)ccc2C)SCCO1	VHR inh abs 52
CCCNCCC(c1ccco1)c1ccccc1OC (stereo not drawn)	Bead autofluor 16663
O=C(N/N=C/c1cccc([N+](=O)[O-])c1)c1cc(-c2ccc3c(c2)OCO3)n[nH]1	BoNT-F LC inh inconclusive, VHR inh abs 51.4
O=C(Nc1ccccc1)OCN1C(=O)c2ccccc2C1=O	Bead autofluor 17484
CC1=CC(=O)C2=C(C)CCC3C(C)C(=O)OC3C12 (stereo not drawn)	none (no result: SARS 3CLpro inh, VHR inh abs)
COc1ccc(C2C(C#N)=C(N)Oc3cc(N)ccc32)cc1 (stereo not drawn)	BoNT-F LC inh inconclusive, VHR inh abs 56
CCOc1ccccc1-n1c(CN2CCN(C(=O)c3ccco3)CC2)nc2ccccc2c1=O	Bead autofluor 23399
COc1ncccc1-c1cc2nc(NCCCN(C)C)n(C)c(=O)c2s1	none (no result: SARS 3CLpro inh, VHR inh abs)
CCOc1ccc(CCNc2nc3c(c(=O)n(C)c(=O)n3C)n2CC)cc1OCC	BoNT A protease inconclusive, Bead autofluor 16756
Cc1ccc(Cl)c(OCC(=O)NC2CCN(Cc3ccccc3)CC2)c1	Bead autofluor inconclusive (no result: SARS 3CLpro inh, VHR inh abs)
Cc1cccc(-n2ncc3c(N4CCCc5ccccc54)ncnc32)c1	Bead autofluor 20241
CN(C)/C=N/c1ncc(C(=O)c2ccc3ccccc3c2)s1	Bead autofluor 23850
CCOCCCNC(=O)c1c(C)[nH]c(C(=O)OCC)c1C	Bead autofluor 16166
COc1ccccc1C1c2[nH]c3ccccc3c2C[C@H]2C(=O)N(C3CCN(Cc4ccccc4)CC3)CC(=O)N12 (stereo partly drawn)	none
O=C(NCC(c1cccs1)N1CCOCC1)c1cc2ccccc2oc1=O (stereo not drawn)	none (no result: SARS 3CLpro inh, VHR inh abs)
COC(=O)Cc1ccc(NC(=O)c2ccc(C)c(C)c2)cc1	Bead autofluor 24555
CNC(=O)c1cc2cc(OC)ccc2oc1=O	Bead autofluor 21752
CCC(C)(C)n1nnnc1C(c1cc2cc(C)cc(C)c2[nH]c1=O)N1CCCC1 (stereo not drawn)	none
CCCNC(=O)Nc1ccc2c(c1)N(C)C(=O)c1ccccc1S2	Bead autofluor 16271
Cc1cc(C)c2c(CC(=O)NN(C)C)coc2c1	VHR inh abs 53
Cc1cc(C(=O)CN2C(=O)C(=O)N(C3CCCC3)C2=O)c(C)n1CCc1ccc(F)cc1	none (no result: SARS 3CLpro inh, VHR inh abs)
O=S(=O)(c1ccc(N2CCN(c3ccc(F)cc3)CC2)cc1)N1CCCC1	none
COc1cc(SC)ccc1C(=O)NCCOc1c(C)cc(C)cc1C	Bead autofluor 20169
O=C(CCCn1nnnc1CN1CCOCC1)N1CCN(c2ccccc2F)CC1	none
CC(C)NC(=O)c1ccc2c(c1)N(CC(=O)N1CCCC1)C(=O)C(C)(C)O2	BoNT-F LC inh inconclusive
CC(=O)Nc1cc(-c2ccncc2)cn2c(-c3ccccc3)cnc12	none (no result: SARS 3CLpro inh, VHR inh abs)
CC(C)(C)NC(=O)C(c1ccc(-c2ccccc2)cc1)N(C[C@H]1CC[C@@H]([C@@H]2CC[C@H](CO)O2)O1)C(=O)c1ccc(C(C)(C)C)cc1 (stereo partly drawn)	none (no result: SARS 3CLpro inh, VHR inh abs)
O=C(NCCCCCCNC(=O)C1CCCC1)C1CCCC1	BoNT A protease inconclusive, Bead autofluor 21472
Cc1cccc(C)c1NC(=S)NC(C)CCc1ccccc1 (stereo not drawn)	VHR inh abs 60
CCOc1cc(C2NC(=O)NC(C)=C2C(=O)NCc2ccccc2)c(Cl)cc1O (stereo not drawn)	Bead autofluor 20868
Cc1ccc(SCC(=O)O/N=C(\N)c2ccc([N+](=O)[O-])cc2)cc1	Bead autofluor 22162
O=C(CSc1nnc2scc(-c3ccccc3)n12)Nc1ccc2c(c1)OCCO2	BoNT A protease inconclusive, Bead autofluor 16931
CN(Cc1ccccc1)S(=O)(=O)c1ccc2c(c1)CCC(=O)N2	none
COCCCN1C(=O)c2ccc(C(=O)Nc3cccc(OC)c3)cc2C1=O	none (no result: Anthrax LF prot, BoNT A protease, Bead autofluor, BoNT-F LC inh)
CC(OC(=O)CC1Sc2ccccc2NC1=O)C(=O)N(C)Cc1ccccc1 (stereo not drawn)	Bead autofluor inconclusive (no result: SARS 3CLpro inh, VHR inh abs)
COc1cccc(N=Cc2c(O)n(-c3cccc(C)n3)c(=O)c3ccccc23)c1	none
CC(NC(=O)C(=O)N/N=C\c1cccc([N+](=O)[O-])c1)c1ccccc1 (stereo not drawn)	none
Cc1ccc(NC(=O)C2CCN(c3cnccn3)CC2)cc1	none
O=C(Cc1ccccc1)c1c[nH]c(C(=O)NCCCn2ccnc2)c1	none (no result: Anthrax LF prot, BoNT A protease, Bead autofluor, BoNT-F LC inh)
COc1ccc(S(=O)(=O)NCc2ccco2)cc1-c1nnc2c3ccccc3c(C)nn12	Bead autofluor 20211
CNC(=O)c1cccc(NC(=O)CCCNC(=O)c2ccc(Cl)cc2)c1	none
COc1cc2cc(CN(CCO)C(=O)c3cccs3)c(=O)[nH]c2cc1OC	none
c1ccc(-c2nnc(CSc3nnc(-c4cccs4)o3)o2)cc1	Bead autofluor 22467 (no result: VHR inh abs)
CS(=O)(=O)N(CC(=O)NCC1CCCO1)c1cccc([N+](=O)[O-])c1 (stereo not drawn)	VHR inh abs 56
CC1CCC(NC(=O)C2CC(=O)N(c3ccc4c(c3)OCCO4)C2)CC1 (stereo not drawn)	none
